{
  "source": "PubChem BioAssay AID720518",
  "about": "(National Center for Advancing Translational Sciences (NCATS), 2013)",
  "note": "Results filed as inconclusive are left out. Entries that show only a call come without a potency. Activity calls are given as the source filed them. Calls follow the shape of the full dose curve.",
  "data": [
    {"experiment": "qHTS for Inhibitors of Cell Surface uPA Generation: Wild-type Protective Antigen (WT-PrAg) Counterscreen for Cherry-picked Compounds", "settings": "cells, WT protective antigen toxicity counterscreen; series mostly up to 115 µM", "values": [
      {"smiles": "Cc1nn2c(=O)cc(CSc3nc4ccccc4[nH]3)nc2s1", "Potency": "inactive"},
      {"smiles": "COc1ccc(-c2cc3nc(C)cc(-c4ccc(OC)cc4)n3n2)cc1", "Potency": "inactive"},
      {"smiles": "CN(Cc1ccc(C(C)(C)C)cc1)C(=O)Cc1ccc(S(=O)(=O)N2CCOCC2)s1", "Potency": "inactive"},
      {"smiles": "O=C1N[C@@H](Cc2c[nH]c3ccccc23)C(=O)N[C@H]1Cc1ccccc1", "Potency": "inactive"},
      {"smiles": "CC(C)(C)S(=O)(=O)N1C[C@H]2CC/C=C\\C/C(c3ccccc3)=C\\2[C@@H]1CCO", "Potency": "inactive"},
      {"smiles": "COc1ccc(/C(N)=N/OC(=O)Cc2ccccc2OC)cc1", "Potency": "inactive"},
      {"smiles": "Cc1ccc(S(=O)(=O)NCC(=O)OC(C)C(=O)NCc2ccc3c(c2)OCO3)cc1", "note": "(stereo not given)", "Potency": "inactive"},
      {"smiles": "Nc1cc(=O)[nH]c(SCC(=O)Nc2cccc([N+](=O)[O-])c2)n1", "Potency": "inactive"},
      {"smiles": "O=C(CNC(=O)N1CC(=O)Nc2ccccc21)Nc1cc(Cl)ccc1Cl", "Potency": "inactive"},
      {"smiles": "COc1ccc(NS(=O)(=O)c2cc(NS(=O)(=O)c3cc(C(=O)O)ccc3OC)ccc2C)cc1", "Potency": "inactive"},
      {"smiles": "CCOCCCn1c(SCC(=O)Nc2cc(OC)ccc2OC)nc2ccccc2c1=O", "Potency": "inactive"},
      {"smiles": "CN(C(=O)c1ccccc1C(=O)OCC(=O)NCc1ccccc1)C1CCCCC1", "Potency": "inactive"},
      {"smiles": "Cc1c([N+](=O)[O-])c2ccc(O)cc2n1-c1ccccc1", "Potency": "inactive"},
      {"smiles": "COc1ccc([C@@H]2[C@@H]3C(=O)N(C(C)(C)C)C(=O)[C@@H]3[C@]3(C)C(=O)N(c4cccc(Cl)c4)C(=O)N23)cc1", "Potency": "inactive"},
      {"smiles": "C=CCn1c(C)cc(C(=O)COC(=O)/C=C/c2cccc(OC)c2)c1C", "Potency": "inactive"},
      {"smiles": "Cc1nc([N+](=O)[O-])cn1CCCCN1C(=O)c2ccccc2C1=O", "Potency": "inactive"},
      {"smiles": "NC(=O)CC[C@H](NC(=O)c1ccc(F)cc1)C(=O)OCC(=O)Nc1c(F)c(F)c(F)c(F)c1F", "Potency": "inactive"},
      {"smiles": "CCCCCOC(=O)Nc1nnc(CCCCC)s1", "Potency": "inactive"},
      {"smiles": "C[C@H](CO)N1C[C@H](C)[C@H](CN(C)S(=O)(=O)c2cn(C)cn2)Oc2ccc(NC(=O)Nc3ccc(C(F)(F)F)cc3)cc2CC1=O", "Potency": "inactive"},
      {"smiles": "Cc1ccc(S(=O)(=O)N2CCC(C(=O)OC(C)C(=O)NC3CCCCC3C)CC2)cc1", "note": "(stereo not given)", "Potency": "inactive"},
      {"smiles": "Cc1c(NC(=O)C(C)OC(=O)CCC2CCCC2)c(=O)n(-c2ccccc2)n1C", "note": "(stereo not given)", "Potency": "inactive"},
      {"smiles": "O=C(O)COc1ccccc1/C=N/NC(=O)CNC(=O)c1ccco1", "Potency": "inactive"},
      {"smiles": "O=C(COc1ccc(C(=S)N2CCOCC2)cc1)N1CCOCC1", "Potency": "inactive"},
      {"smiles": "COC(=O)CCNS(=O)(=O)c1ccc2nsnc2c1", "Potency": "inactive"},
      {"smiles": "Cc1ccccc1NC1c2ccccc2C(=O)N1Cc1ccco1", "note": "(stereo not given)", "Potency": "inactive"},
      {"smiles": "C[n+]1c2cc(N)ccc2cc2ccc(N)cc21", "Potency": "inactive"},
      {"smiles": "CCc1nnc(NC(=O)CSc2nnnn2-c2cccc(C(C)=O)c2)s1", "Potency": "inactive"},
      {"smiles": "COCCOC(=O)C1=C(C)NC(=O)NC1c1cccc2ccccc12", "note": "(stereo not given)", "Potency": "inactive"},
      {"smiles": "O=C(NC(=O)c1ccccc1)Nc1cccc(S(=O)(=O)N2CCCCC2)c1", "Potency": "inactive"},
      {"smiles": "COc1ccc(CCN=c2c([N+](=O)[O-])nn(-c3cccc(C)c3)n2O)cc1OC", "Potency": "inactive"},
      {"smiles": "COc1ccc(NC(=O)CN2C(=O)CSc3ncccc32)cc1", "Potency": "inactive"},
      {"smiles": "C/C=C(/C(=C/C)c1ccc(O)cc1)c1ccc(O)cc1", "Potency": "inactive"},
      {"smiles": "CC1(C)CC(CCC(=O)NC(=S)Nc2ccccc2Cl)C(=O)O1", "note": "(stereo not given)", "Potency": "inactive"},
      {"smiles": "c1csc(CN2CCOCC2)c1", "Potency": "inactive"},
      {"smiles": "Cc1ccn(CCC(=O)N2CCc3ccccc32)n1", "Potency": "inactive"},
      {"smiles": "CC(C)(C)n1ncc2c(=O)n(Cc3ccc(Cl)cc3)cnc21", "Potency": "inactive"},
      {"smiles": "CCCCn1c(=NC(=O)c2ccco2)c(C(=O)OCC)cc2c(=O)n3cccc(C)c3nc21", "Potency": "inactive"},
      {"smiles": "O=C(c1cccc(F)c1)N1CCN(Cc2cccc(Br)c2)CC1", "Potency": "inactive"},
      {"smiles": "CC(=O)Oc1ccc(OC(C)=O)c(SCCCCCCl)c1", "Potency": "inactive"},
      {"smiles": "COc1ccc2nc(SC(C)C(=O)NC3(C#N)CCCCC3)[nH]c2c1", "note": "(stereo not given)", "Potency": "inactive"}
    ]}
  ]
}
